Reference: PubChem BioAssay (EPA / NIEHS)
Active and inactive are the calls of the source. Rule for the calls: active = hit-call score of the fitted dose curve at least 0.9, where 1 is the maximum; inactive = score below 0.9.

Assays:
[1] = read-out: Cyclin D1 (CCND1), CCND1 (gene 595); assay: LTEA_HepaRG_CCND1: Life Technologies and Expression Analysis (LTEA) Assay for Cyclin D1 (CCND1) using HepaRG (AID 2283451); conditions: mRNA level, 48 h; actives raise or lower the signal
In short: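 Expression of CCND1 was quantified by qRT-PCR on Fluidigm arrays using ACTB, GAPDH and POLR2A as reference genes. HepaRG cultures, plated 48 h beforehand, were dosed for 48 h at up to 100 uM (half-log, 8 points) in 0.5% DMSO.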

[2] = read-out: catalase (CAT), CAT (gene 847); assay: LTEA_HepaRG_CAT: Life Technologies and Expression Analysis (LTEA) Assay for catalase (CAT) using HepaRG (AID 2283452); conditions: mRNA level, 48 h; actives raise or lower the signal
In short: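 Expression of CAT was quantified by TaqMan qRT-PCR with ACTB/GAPDH/POLR2A normalization after 48 h chemical exposure of HepaRG. Eight-point half-log series, top 100 uM, in 0.5% DMSO; gain or loss fitted against vehicle.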

[3] = read-out: flavin-containing dimethylaniline monooxygenases 3 (FMO3), FMO3 (gene 2328); assay: LTEA_HepaRG_FMO3: Life Technologies and Expression Analysis (LTEA) Assay for flavin-containing dimethylaniline monooxygenases 3 (FMO3) using HepaRG (AID 2283453); conditions: mRNA level, 48 h; actives raise or lower the signal;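 for AC50: differentiated human HepaRG liver cells in serum-free induction medium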
In short: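 FMO3 transcript quantified by TaqMan qRT-PCR against three housekeeping genes after 48 h chemical exposure of HepaRG cells. Eight-point half-log series, top 100 uM, 0.5% DMSO vehicle; phenobarbital 1mM induction control; up- or down-regulation fitted.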

[4] = read-out: Cytochrome P450 (CYP1A1), CYP1A1 (gene 1543); assay: LTEA_HepaRG_CYP1A1: Life Technologies and Expression Analysis (LTEA) Assay for Cytochrome P450 (CYP1A1) using HepaRG (AID 2283454); conditions: mRNA level, 48 h; actives raise or lower the signal
In short: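 CYP1A1 transcript levels measured by Fluidigm qRT-PCR against three housekeeping genes, 48 h after chemical dosing of human HepaRG cells (highest concentration 100 uM, half-log steps, 0.5% DMSO vehicle). Gain or loss of signal fitted relative to DMSO.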

[5] = read-out: CFLAR gene, CFLAR (gene 8837); assay: LTEA_HepaRG_CFLAR: Life Technologies and Expression Analysis (LTEA) Assay for CFLAR gene using HepaRG (AID 2283455); conditions: mRNA level, 48 h; actives raise or lower the signal
In short: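 Transcript level by qRT-PCR (normalized to ACTB, GAPDH and POLR2A) after 48 h chemical exposure of HepaRG cells, top concentration 100 uM with half-log steps, 0.5% DMSO vehicle, duplicates; fitted bidirectionally against DMSO baseline.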

[6] = read-out: Forkhead box O1 (FOXO1), FOXO1 (gene 2308); assay: LTEA_HepaRG_FOXO1: Life Technologies and Expression Analysis (LTEA) Assay for Forkhead box O1 (FOXO1) using HepaRG (AID 2283456); conditions: mRNA level, 48 h; actives raise or lower the signal
In short: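 FOXO1 transcript quantified by qRT-PCR after 48 h chemical exposure (top 100 uM, half-log steps, 0.5% DMSO) of HepaRG cells, housekeeping-normalized (ACTB/GAPDH/POLR2A). Changes fitted in both directions relative to vehicle.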

[7] = read-out: growth arrest and DNA damage 45 (GADD45A), GADD45A (gene 1647); assay: LTEA_HepaRG_GADD45A: Life Technologies and Expression Analysis (LTEA) Assay for growth arrest and DNA damage 45 (GADD45A) using HepaRG (AID 2283458); conditions: mRNA level, 48 h; actives raise or lower the signal
In short: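 GADD45A expression was measured by TaqMan qRT-PCR against three housekeeping genes (ACTB, GAPDH, POLR2A) after 48 h treatment of HepaRG cells. Eight-point half-log series up to 100 uM in 0.5% DMSO, run in duplicate.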

[8] = read-out: Forkhead box O3 (FOXO3), FOXO3 (gene 2309); assay: LTEA_HepaRG_FOXO3: Life Technologies and Expression Analysis (LTEA) Assay for Forkhead box O3 (FOXO3) using HepaRG (AID 2283459); conditions: mRNA level, 48 h; actives raise or lower the signal
In short: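 FOXO3 transcript measured by qRT-PCR (normalized to ACTB, GAPDH, POLR2A) after 48 h exposure of HepaRG cells in serum-free induction medium. Duplicates, eight half-log concentrations up to 100 uM, 0.5% DMSO; gain or loss fitted against DMSO.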

[9] = read-out: ABC Transporter (ABCB1), ABCB1 (gene 5243); assay: LTEA_HepaRG_ABCB1: Life Technologies and Expression Analysis (LTEA) Assay for ABC Transporter (ABCB1) using HepaRG (AID 2283460); conditions: mRNA level, 48 h; actives raise or lower the signal
In short: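 ABCB1 transcript level measured by TaqMan qRT-PCR against three housekeeping genes after 48 h chemical exposure of differentiated HepaRG cells. Top concentration 100 uM, half-log steps, eight points, 0.5% DMSO vehicle; bidirectional fit relative to DMSO.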

[10] = read-out: growth arrest and DNA damage 45 (GADD45B), GADD45B (gene 4616); assay: LTEA_HepaRG_GADD45B: Life Technologies and Expression Analysis (LTEA) Assay for growth arrest and DNA damage 45 (GADD45B) using HepaRG (AID 2283461); conditions: mRNA level, 48 h; actives raise or lower the signal
In short: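 Transcript level quantified by Fluidigm TaqMan qRT-PCR with three housekeeping genes for normalization, analyzed for up- or down-regulation against 0.5% DMSO. HepaRG cultures dosed 48 h at eight half-log concentrations up to 100 uM, duplicates.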

[11] = read-out: ABC Transporter (ABCC3), ABCC3 (gene 8714); assay: LTEA_HepaRG_ABCC3: Life Technologies and Expression Analysis (LTEA) Assay for ABC Transporter (ABCC3) using HepaRG (AID 2283462); conditions: mRNA level, 48 h; actives raise or lower the signal
In short: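 Transcript level by TaqMan qRT-PCR, normalised to three housekeeping genes, fitted in both directions relative to vehicle. Chemicals tested in duplicate at eight half-log concentrations up to 100 uM for 48 h on HepaRG cells (0.5% DMSO).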

[12] = read-out: ABC Transporter (ABCB11), ABCB11 (gene 8647); assay: LTEA_HepaRG_ABCB11: Life Technologies and Expression Analysis (LTEA) Assay for ABC Transporter (ABCB11) using HepaRG (AID 2283463); conditions: mRNA level, 48 h; actives raise or lower the signal
In short: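 ABCB11 transcript levels quantified by TaqMan qRT-PCR against three housekeeping genes after 48 h chemical exposure of HepaRG cultures. Concentrations up to 100 uM in half-log steps, 0.5% DMSO vehicle; both induction and suppression scored.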

[13] = read-out: ABC Transporter (ABCC2), ABCC2 (gene 1244); assay: LTEA_HepaRG_ABCC2: Life Technologies and Expression Analysis (LTEA) Assay for ABC Transporter (ABCC2) using HepaRG (AID 2283464); conditions: mRNA level, 48 h; actives raise or lower the signal
In short: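 Endpoint is ABCC2 transcript level from qRT-PCR, normalized to three housekeeping genes and fitted bidirectionally relative to DMSO. Human HepaRG cells received test chemical for 48 h at up to 100 uM (8 points, half-log steps, 0.5% DMSO), duplicate wells.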

[14] = read-out: Broad substrate specificity ATP-binding cassette transporter ABCG2 (Homo sapiens) (UniProt Q9UNQ0); assay: LTEA_HepaRG_ABCG2: Life Technologies and Expression Analysis (LTEA) Assay for ABC Transporter (ABCG2) using HepaRG (AID 2283465); conditions: mRNA level, 48 h; actives raise or lower the signal
In short: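 ABCG2 transcript was quantified by TaqMan qRT-PCR against three housekeeping genes in HepaRG cells. Cells were treated in duplicate for 48 h across an 8-point half-log series up to 100 uM, with 0.5% DMSO vehicle. Gain or loss versus DMSO was fit.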

[15] = read-out: ATP-citrate lyase (ACLY), ACLY (gene 47); assay: LTEA_HepaRG_ACLY: Life Technologies and Expression Analysis (LTEA) Assay for ATP-citrate lyase (ACLY) using HepaRG (AID 2283466); conditions: mRNA level, 48 h; actives raise or lower the signal
In short: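 ACLY mRNA quantified by qRT-PCR on Fluidigm arrays against three housekeeping genes, after 48 h chemical treatment of HepaRG cells (top concentration 100 uM, half-log steps, 0.5% DMSO vehicle). Up- or down-regulation fitted relative to DMSO.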

[16] = read-out: Peroxisomal acyl-coenzyme A oxidase 1 (ACOX1) gene, ACOX1 (gene 51); assay: LTEA_HepaRG_ACOX1: Life Technologies and Expression Analysis (LTEA) Assay for Peroxisomal acyl-coenzyme A oxidase 1 (ACOX1) gene using HepaRG (AID 2283467); conditions: mRNA level, 48 h; actives raise or lower the signal
In short: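 ACOX1 transcript levels were quantified by TaqMan qRT-PCR against three housekeeping genes after 48 h chemical exposure of differentiated human HepaRG cells. Exposure used eight half-log steps topping at 100 uM, 0.5% DMSO vehicle, in duplicate. Bidirectional curve fits were made relative to DMSO.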

[17] = read-out: Alkaline Phosphatase, Placental (ALPP) gene, ALPP (gene 250); assay: LTEA_HepaRG_ALPP: Life Technologies and Expression Analysis (LTEA) Assay for Alkaline Phosphatase, Placental (ALPP) gene using HepaRG (AID 2283468); conditions: mRNA level, 48 h; actives raise or lower the signal;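 for AC50: differentiated human HepaRG liver cells in serum-free induction medium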
In short: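 ALPP transcript level, measured by qRT-PCR and normalized to three housekeeping genes (ACTB, GAPDH, POLR2A), after 48 h dosing of differentiated HepaRG in serum-free induction medium. Top concentration 100 uM with half-log dilutions (8 points, 0.5% DMSO, duplicates); bidirectional fitting relative to DMSO.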

[18] = read-out: Bcl-2 (BAD) gene, BAD (gene 572); assay: LTEA_HepaRG_BAD: Life Technologies and Expression Analysis (LTEA) Assay for Bcl-2 (BAD) gene using HepaRG (AID 2283469); conditions: mRNA level, 48 h; actives raise or lower the signal
In short: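 Read-out: qRT-PCR of BAD mRNA, normalized to three housekeeping genes. Human HepaRG cultures got 48 h chemical exposure in 0.5% DMSO, duplicate eight-point half-log series topping at 100 uM. Gain or loss of signal fitted versus DMSO vehicle.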

[19] = CEETOX_H295R_TESTO: CeeTox H295R High-throughput Steroidogenesis Assay for Testosterone (TESTO) (AID 2283457); conditions: actives raise or lower the signal
In short: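 Testosterone secreted into the medium over 48 h by H295R cells (maximum passage 10) was quantified by LC-MS/MS after MTBE extraction. Fitted in both directions against DMSO, with concentrations diluted until MTT viability was ≥70%.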

[20] = read-out: Bcl-2 (BAX) gene, BAX (gene 581); assay: LTEA_HepaRG_BAX: Life Technologies and Expression Analysis (LTEA) Assay for Bcl-2 (BAX) gene using HepaRG (AID 2283470); conditions: mRNA level, 48 h; actives raise or lower the signal
In short: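 Gene expression measured by Fluidigm qRT-PCR with three housekeeping genes for normalisation. HepaRG cells, plated 48 h beforehand, treated 48 h at up to 100 uM (8-point, half-log) in 0.5% DMSO. Bidirectional fitting versus DMSO.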

Measured: AC50

Sequence of Broad substrate specificity ATP-binding cassette transporter ABCG2 (Homo sapiens) (Q9UNQ0 whole entry, looked up): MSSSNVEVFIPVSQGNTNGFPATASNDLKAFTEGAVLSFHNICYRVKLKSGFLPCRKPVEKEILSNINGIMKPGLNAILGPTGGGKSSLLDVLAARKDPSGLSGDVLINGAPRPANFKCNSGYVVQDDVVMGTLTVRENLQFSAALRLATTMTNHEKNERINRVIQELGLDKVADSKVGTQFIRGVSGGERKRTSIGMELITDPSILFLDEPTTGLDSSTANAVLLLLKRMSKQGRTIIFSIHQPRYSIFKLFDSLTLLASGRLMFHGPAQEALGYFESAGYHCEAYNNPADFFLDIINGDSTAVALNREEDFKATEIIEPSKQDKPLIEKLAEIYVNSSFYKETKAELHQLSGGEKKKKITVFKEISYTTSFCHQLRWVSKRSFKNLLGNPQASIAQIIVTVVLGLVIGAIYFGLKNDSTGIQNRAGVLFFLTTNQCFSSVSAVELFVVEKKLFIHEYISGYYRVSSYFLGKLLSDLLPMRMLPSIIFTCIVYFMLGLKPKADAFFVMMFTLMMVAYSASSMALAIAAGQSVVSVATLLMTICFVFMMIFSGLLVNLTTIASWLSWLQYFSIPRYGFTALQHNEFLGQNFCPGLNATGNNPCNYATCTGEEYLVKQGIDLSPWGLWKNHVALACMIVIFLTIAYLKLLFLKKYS

CCCCCCC(CCCCCCCCCCC(=O)OCC(COC(C)=O)OC(C)=O)OC(C)=O (configuration not stated)
not listed: [19] | [20]
inactive: all other assays above

CO[C@@H]1COCC[C@@H]1N[C@@H]1CC[C@@](C(=O)N2CCc3ncc(C(F)(F)F)cc3C2)(C(C)C)C1
not listed: [19] | [20]
inactive: all other assays above

CCN(CC)CCOc1ccc(C(=C(Cl)c2ccccc2)c2ccccc2)cc1
active: [2] 42 µM | [3] 22 µM | [9] 79.9 µM | [12] 24.9 µM | [13] 67.3 µM | [16] 13.3 µM | [17] 22.6 µM
inactive: all other assays above

CCCCCCCCCC[N+](C)(C)[O-]
active: [4] 50 µM
inactive: all other assays above

CSc1ccc(Oc2ccc(S(N)(=O)=O)cc2CN(C)C)cc1C
active: [3] 77.7 µM | [4] 69.8 µM | [11] 81.5 µM | [12] 84.6 µM | [17] 54.5 µM
not listed: [19] | [20]
inactive: all other assays above

CN(C)CCCN(C)CCCN(C)C
not listed: [19] | [20]
inactive: all other assays above

CC1=C(C)S(=O)(=O)CCS1(=O)=O
active: [3] 90.9 µM | [4] 50 µM | [8] 14.7 µM | [9] 50 µM | [10] 88.8 µM | [11] 0.171 µM | [12] 81 µM | [20] 50 µM
inactive: all other assays above

CC(=O)OCC(COC(C)=O)OC(C)=O
active: [4] 12 µM
not listed: [19] | [20]
inactive: all other assays above

O=C(Oc1ccccc1)c1cccc(C(=O)Oc2ccccc2)c1
active: [4] 67.7 µM
not listed: [20]
inactive: all other assays above

NC1CCCCC1
not listed: [19] | [20]
inactive: all other assays above

CCC(C)N(C)C(=O)c1cc2ccccc2c(-c2ccccc2Cl)n1 (configuration not stated)
active: [4] 37.7 µM | [9] 5.38 µM | [13] 7.48 µM | [14] 4.44 µM
not listed: [20]
inactive: all other assays above

CCCCCCCC(=O)OC
active: [3] 12.1 µM
not listed: [19] | [20]
inactive: all other assays above

Cc1ccc(C(C)(C)C)c(O)c1
active: [4] 41.7 µM
not listed: [19] | [20]
inactive: all other assays above
